Experimental findings from PubChem BioAssay AID1030 (National Center for Advancing Translational Sciences (NCATS), 2008) are described below.

Molecules are shown by their SMILES. Among all 220,000 compounds or so, about 16,000 (7.3%) were called active. Another 25% or so got no clear call; they are omitted. Calls come from the whole dose curve; as a rule, active = well fitted inhibition curve with a large enough effect (not every such curve was filed as active); inconclusive = small, poorly fitted or top-dose-only effect, or another doubt; inactive = no such curve, though single readings can be large or run the other way. Shown is part of a subset that was picked to be rich in actives. Where a call stands in place of a potency, no number is given.
Potency is the fitted concentration of half-maximal effect.

For this test, the target named is Aldehyde dehydrogenase 1A1 (Homo sapiens) (UniProt P00352). The test is described as follows: qHTS Assay for Inhibitors of Aldehyde Dehydrogenase 1 (ALDH1A1). The settings on record: Purified ALDH1A1, NADH fluorescence, propionaldehyde substrate; series mostly up to 75.3 µM.
Sequence of Aldehyde dehydrogenase 1A1 (Homo sapiens) (P00352 whole entry, looked up): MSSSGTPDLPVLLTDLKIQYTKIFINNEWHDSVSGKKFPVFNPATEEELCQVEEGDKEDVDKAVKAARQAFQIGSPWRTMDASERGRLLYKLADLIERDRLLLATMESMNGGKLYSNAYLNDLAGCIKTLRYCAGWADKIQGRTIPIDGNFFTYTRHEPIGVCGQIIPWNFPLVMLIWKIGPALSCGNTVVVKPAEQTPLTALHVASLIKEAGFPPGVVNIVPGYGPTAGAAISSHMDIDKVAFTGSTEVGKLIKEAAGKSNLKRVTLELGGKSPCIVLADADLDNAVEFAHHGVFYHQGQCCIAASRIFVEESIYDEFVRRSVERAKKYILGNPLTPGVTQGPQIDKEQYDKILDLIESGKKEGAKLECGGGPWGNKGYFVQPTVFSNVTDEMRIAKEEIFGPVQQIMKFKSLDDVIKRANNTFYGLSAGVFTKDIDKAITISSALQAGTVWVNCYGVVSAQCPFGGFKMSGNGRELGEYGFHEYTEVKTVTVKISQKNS
Take `CCOc1ccc(NS(=O)(=O)c2cc(C)c(C)cc2C)cc1`: the Potency is 7.94 µM (active).

As to `COC(=O)Cc1csc(Nc2c(C)n(C)n(-c3ccccc3)c2=O)n1`, the Potency entry is “inactive”.

For the compound `COc1ccc(CCN2C(=O)C3CC=C(C)CC3C2=O)cc1OC` (stereo unspecified), the Potency was 17.8 µM (active).

Regarding `COC(=O)C1=C(C(=O)OC)[C@@H]2N(C)c3ccccc3[C@@]23C[C@@H](C(=O)OC)N(C(=O)c2ccco2)C3=N1`, the activity, negative = inhibition is 11.6% [at 13.5 µM] (inactive).

For `c1ccc(C(c2ccccc2)N2CCN(Cc3nnnn3C3CCCCC3)CC2)cc1`, the Potency is 7.94 µM (active).

Consider `Nc1c(NCCc2ccccc2)c2ccccc2oc1=O`, for which the Potency entry is “inactive”.

Consider `O=C(NCc1ccc2c(c1)OCO2)c1ccc2c(c1)C(=O)N(CC1CCCO1)C2=O` (stereo unspecified), for which the Potency is 1.58 µM (active).

As for `Fc1cccc2ncnc(OCc3ccccc3)c12`, the Potency result was “inactive”.

For `Cc1ccc(CNC(=O)CCCNC(=O)c2ccc(Cl)cc2)n1C`, the Potency was 28.2 µM (active).

Turning to `COc1ccc(N(CC(=O)NC2CCCC2)C(=O)CS(=O)CC(=O)Nc2ccc3c(c2)OCO3)cc1` (stereo unspecified), the Potency entry was “inactive”.

For `CCCOc1ccc(NC(=O)CC2C(=O)N(C)C(=S)N2Cc2ccc3c(c2)OCO3)cc1` (stereo unspecified), the Potency entry is “inactive”.

For `O=C(c1ccco1)N1CCN(C(=O)C2CC(c3ccc(F)cc3)=NO2)CC1` (stereo unspecified), the Potency result is “inactive”.

On to `COc1ccc(C(=O)Nc2ccccc2C(=O)N/N=C/c2ccc(O)c(OC)c2)cc1`, for which the Potency result was “inactive”.

Take `CN(C)CCCSc1ccccc1NC(=O)/C=C/c1ccccc1`: the Potency result was “inactive”.

For `CCN(CC)C(=O)Oc1ccc(OC(=O)N(CC)CC)cc1`, the Potency result is “inactive”.

Take `Cc1nnc(SCc2cccc(Cl)c2)n(N)c1=O`: the Potency result is “inactive”.

For the compound `CC(C)C(NC(=O)C1CCC(C(C)(C)C)CC1)C(=O)NCCCN1CCCCC1` (stereo unspecified), the Potency entry is “inactive”.

As to `CCOc1ccc(S(=O)(=O)N(CC(=O)NCC(F)(F)F)Cc2ccco2)cc1`, the Potency entry was “inactive”.

Regarding `CCN1C(=O)/C(=C2/Sc3ccccc3N2CCCS(=O)(=O)O)SC1=S`, the Potency result is “inactive”.

With `CC(O)C(NS(=O)(=O)c1ccc(Cl)cc1)C(=O)OCc1cc([N+](=O)[O-])cc2c1OCOC2` (stereo unspecified), the Potency entry is “inactive”.

`COc1ccc(F)c(-c2nc(CN3CCC(c4ccccc4)CC3)c(C)o2)c1`: the Potency entry is “inactive”.

Consider `CCc1c(C)sc(NC(=O)OC)c1C(=O)N1CCOCC1`, for which the Potency result was “inactive”.

As for `CCOC(=O)/C(C#N)=C\c1c(C)cc(C)c(COC(C)=O)c1C`, the Potency result is “inactive”.

For `CCC(c1nnnn1Cc1ccco1)N(CCc1ccccc1)Cc1cc2cccc(C)c2[nH]c1=O` (stereo unspecified), the Potency was 7.94 µM (active).

Take `Cc1cccc(NC(=O)c2sc3nc4c(c(-c5ccco5)c3c2N)CCC4)c1`: the Potency is 12.6 µM (active).

`COc1ccccc1NC(=S)N1CCC(NC(=O)C23CC4CC(CC(C4)C2)C3)CC1`: the Potency entry is “inactive”.

In the case of `CC(C)(c1ccccc1)c1ccc(OCCN)cc1`, the Potency result was “inactive”.

Turning to `OCCCC1CCCCN1Cc1nc(Cc2ccccc2Cl)no1` (stereo unspecified), the Potency entry was “inactive”.

Turning to `O=C(CCN1CCN(C/C=C/c2ccccc2)CC1)Nc1cccc(F)c1`, the Potency entry is “inactive”.

As for `CCCN(Cc1cc2cccc(C)c2[nH]c1=O)S(C)(=O)=O`, the Potency result was “inactive”.

Regarding `CC(C)[C@@H]1NC(=O)c2cc([N+](=O)[O-])cc(I)c2NCCC[C@@H](C(=O)NC(CC(=O)O)C(N)=O)NC(=O)[C@H](CO)NC1=O` (stereo partly specified), the Potency entry is “inactive”.

Take `CCOC(=O)c1ccc[n+](CC(=O)Nc2ccccc2OC(F)F)c1`: the Potency result is “inactive”.

As for `CC(C)(C)c1nc(NCC2CCCO2)c2nnn(Cc3ccccc3)c2n1` (stereo unspecified), the Potency result is “inactive”.

In the case of `C/C(=C\C(=O)c1ccccc1)Nc1cccc(O)c1`, the Potency entry is “inactive”.

Regarding `COCCn1nnnc1C(c1cc2ccc(OC)cc2[nH]c1=O)N1CCc2ccccc2C1` (stereo unspecified), the Potency was 25.1 µM (active).

In the case of `CCn1c(=O)cc(SCC(=O)NCc2ccc3c(c2)OCO3)c2ccccc21`, the Potency entry was “inactive”.

`CCOn1c(=O)c(=O)n(O)c2ccccc21`: the Potency entry was “inactive”.

Take `O=c1[nH]oc(O)c1-c1ncc(C(F)(F)F)cc1Cl`: the Potency result was “inactive”.

In the case of `CCOC(=O)CNC(=O)/C(=C\c1ccc(F)cc1)NC(=O)c1ccccc1`, the Potency result is “inactive”.

Turning to `Cc1ccc(NS(=O)(=O)c2c(C)[nH]c(=O)[nH]c2=O)cc1C`, the Potency result is “inactive”.

`O=C(Nc1ccc(S(=O)(=O)N2CCc3ccccc3C2)cc1)c1ccccc1`: the Potency result was “inactive”.

`Cc1ccc(/C=N/NC(=O)COc2ccccc2-c2ccccc2)cc1`: the Potency result is “inactive”.

Regarding `O=C1c2oc3ccc(Br)cc3c(=O)c2C(c2cccc(F)c2)N1CCO` (stereo unspecified), the Potency result is “inactive”.

As to `Cn1c(=O)n(Cc2ccco2)c(=N)c2c3c(sc21)CCCC3`, the Potency result is “inactive”.

As to `CCOc1cc(NC(=O)CCl)c(OCC)cc1NC(C)=O`, the Potency was 25.1 µM (active).

For `N/C(=N\OC(=O)Nc1ccc(Cl)c(Cl)c1)c1ncc(C(F)(F)F)cc1Cl`, the Potency was 25.1 µM (active).

Take `O=C(Nc1ccccc1Cl)c1ccc2nsnc2c1`: the Potency result was “inactive”.

For the compound `CC1CCCCC1NC(=O)COC(=O)Cc1ccc(Br)cc1` (stereo unspecified), the Potency entry was “inactive”.

As to `CCOC(=O)c1ccccc1NC(=O)CSc1nc2ccccc2c(=O)[nH]1`, the Potency entry is “inactive”.

Turning to `O=C1N/C(=C/c2cccn2-c2ccccc2)C(=O)N1c1cccc(Cl)c1`, the Potency entry is “inactive”.

As for `CN1CCN(/N=C/c2ccc(-c3ccc([N+](=O)[O-])cc3)o2)CC1`, the Potency result was “inactive”.

Consider `CSc1ncccc1C(=O)Nc1nc2ccc(F)cc2s1`, for which the Potency entry is “inactive”.

For `COC(=O)COc1ccc(S(=O)(=O)N2CCOCC2)cc1`, the Potency entry is “inactive”.

As for `O=C1CC(c2ccccc2)CC(O)=C1C=NCCN1CCOCC1` (stereo unspecified), the Potency entry was “inactive”.

For `O=C(Nc1ccc(N2CCOCC2)nc1)c1c(F)cccc1F`, the Potency entry was “inactive”.

Turning to `Cc1ccsc1/C=N/n1c(=S)[nH]nc(C)c1=O`, the Potency entry is “inactive”.

Regarding `Cc1cc(O)ccc1NC1=CC(=O)CC(C)(C)C1`, the Potency entry was “inactive”.

With `CC(=O)OC(COc1ccc(F)cc1)Cn1cnc2ccccc21` (stereo unspecified), the Potency entry is “inactive”.

On to `CCCCN(CC)CCCNC(=O)c1ccc(CSc2nc3ccncc3[nH]2)cc1`, for which the Potency entry was “inactive”.

Regarding `COc1cccc(/C=C2\SC(=N)N(c3ccc(F)cc3)C2=O)c1`, the Potency entry was “inactive”.

For the compound `CN(C)CCCN(C(=O)COc1ccccc1)c1nc2c(Cl)cccc2s1`, the Potency result was “inactive”.

`CCCCN(C)CCNC(=O)CSCc1ccc(C)cc1`: the Potency result is “inactive”.

Consider `Cc1cc(C)cc(NC(=O)CSc2ccccc2)c1`, for which the Potency entry is “inactive”.

As for `Cc1cc(C)nc(Nc2ncn[nH]2)n1`, the Potency entry was “inactive”.

`Cc1ccccc1-c1ccc(C(=O)O)s1`: the Potency result is “inactive”.

Consider `CCC(C)(C)NC(=O)CN(C(=O)CCC(=O)Nc1cc(C)ccn1)c1ccc2c(c1)OCCO2`, for which the Potency result was “inactive”.

In the case of `COC(=O)N/N=C/c1ccc(/C=N/NC(=O)OC)cc1`, the Potency result was “inactive”.

With `C=CCN1C(=O)C(O)(CC(=O)c2ccccn2)c2ccccc21` (stereo unspecified), the Potency is 0.355 µM (active).

On to `CCCCNC(=O)N1CCN(S(C)(=O)=O)CC1`, for which the Potency entry was “inactive”.

Regarding `CCCCOc1ccc(C(=O)NCc2ccncc2)cc1`, the Potency entry is “inactive”.

On to `C#CCOCCOCCOCCNc1nc(N2CCN(C(=O)[C@H](CCC(=O)O)n3cc(C(N)CO)nn3)CC2)nc(N2CCN(C(=O)[C@H](Cc3ccc(O)cc3)n3cc(C(N)[C@H](C)CC)nn3)CC2)n1` (stereo partly specified), for which the Potency result was “inactive”.

For the compound `CCOC(=O)C1(Cc2ccc(Cl)cc2)CCN(C(=O)C2=NNC(=O)CC2)CC1`, the Potency result is “inactive”.

Turning to `C/C(=N\NC(=O)NC1CCCCC1)c1ccc(OC(F)F)cc1OC(F)F`, the Potency entry is “inactive”.

With `Cc1cccc(C(=O)Nc2ccc(CC(=O)O)cc2)c1`, the Potency result was “inactive”.

Consider `O=C(CN1C(=O)NC2(CCCC2)C1=O)NCC1CCCO1` (stereo unspecified), for which the Potency entry was “inactive”.

On to `O=C(CSC1=Nc2ccccc2C2=NC(CC(=O)NCc3ccco3)C(=O)N12)NCc1ccco1` (stereo unspecified), for which the Potency is 7.94 µM (active).

Turning to `Cc1cc(/C=C2\SC(=Nc3ccc(N4CCOCC4)cc3)N(C)C2=O)c(C)n1-c1cccnc1`, the Potency result is “inactive”.

`CCOCC(=O)Nc1ncc(S(=O)(=O)c2ccc([N+](=O)[O-])cc2)s1`: the Potency is 3.55 µM (active).

Take `Cc1ccc(NC(=O)CSc2nnc(COc3ccccc3C)o2)cc1`: the Potency result is “inactive”.

Turning to `O=S(=O)(NCCSc1ccccn1)c1ccc(Cl)cc1`, the Potency result was “inactive”.

Regarding `COc1ccc(N2CCN(C(=O)CCSCc3ccccc3F)CC2)cc1`, the Potency result is “inactive”.

Turning to `CC(Sc1nnc2c(n1)C1CCC2(C)C1(C)C)C(=O)Nc1ccccc1` (stereo unspecified), the Potency entry was “inactive”.

For `O=C(CS(=O)(=O)Cc1ccccc1)NCC1CCCO1` (stereo unspecified), the Potency is 25.1 µM (active).

As for `O=C(CCc1n[nH]c(=O)[nH]c1=O)N/N=C/c1ccc(Br)o1`, the Potency entry was “inactive”.

Take `COc1ccc(CC(NC(C)=O)C(=O)NC2CCN(C(=O)C3CC3)CC2)cc1OC` (stereo unspecified): the Potency result is “inactive”.

Consider `C=CCNC(=S)NNc1ncnc2sc3c(c12)CC(C)(C)OC3`, for which the Potency is 1.41 µM (active).

Turning to `COc1ccc(Cc2nnc(NC(=O)c3cc(OC)c(OC)c(OC)c3)s2)cc1OC`, the Potency entry was “inactive”.

On to `CC(C)(C)n1nnnc1C(c1ccc(F)cc1)N1CCN(Cc2ccc3c(c2)OCO3)CC1` (stereo unspecified), for which the Potency entry is “inactive”.

With `FC(F)(F)c1cccc(-c2nc(COc3ccc(Cl)cc3Cl)no2)c1`, the Potency entry is “inactive”.

Take `N#Cc1ccc(CSc2nnc(-c3ccccn3)n2-c2ccc(Cl)cc2)cc1`: the Potency entry was “inactive”.

As for `O=C(COC(=O)[C@H](Cc1ccccc1)NC(=O)c1cccs1)Nc1cc(F)ccc1F`, the Potency was 14.1 µM (active).

`CC1Cc2cc(/C(O)=C3\C(=O)C(=O)N(CCN4CCOCC4)C3c3ccccc3F)ccc2O1` (stereo unspecified): the Potency result was “inactive”.

Consider `Cc1ccc(S(=O)(=O)NCC(C)NS(C)(=O)=O)cc1` (stereo unspecified), for which the Potency is 14.1 µM (active).

For `Cn1c(=O)n(CCc2ccccc2)c(=O)c2c1nc1n2CCCN1c1ccccc1`, the Potency was 8.91 µM (active).

For `CC(=C1C(=O)c2ccccc2C1=O)N1CCN(c2ccccn2)CC1`, the Potency is 12.6 µM (active).

For the compound `CC(=O)NC(NC(=S)Nc1c(C)n(C)n(-c2ccccc2)c1=O)C(Cl)(Cl)Cl` (stereo unspecified), the Potency result was “inactive”.

As for `COc1ccc(Nc2ncc(F)c(N3CCOCC3)n2)cc1`, the Potency entry was “inactive”.

On to `CC(=O)Oc1cccc(N2C(=O)C3CC=C(Cl)CC3C2=O)c1` (stereo unspecified), for which the Potency result was “inactive”.

Take `O=C(NCCCN1CCOCC1)c1ccc([N+](=O)[O-])cc1[N+](=O)[O-]`: the Potency entry was “inactive”.

On to `Cc1nc(N)[nH]c(=O)c1Oc1cccc(C(F)(F)F)c1`, for which the Potency entry was “inactive”.

In the case of `CCCCC(=O)Nc1ccc(C(=O)Nc2cc(C(F)(F)F)ccc2Cl)cc1`, the Potency result was “inactive”.

Consider `CN1C=CC=C/C1=C1\SC(=S)N(Cc2ccccc2)C1=O`, for which the Potency was 12.6 µM (active).

As for `Cc1ccc(NC(=O)c2oc3ccccc3c2C)c([N+](=O)[O-])c1`, the Potency entry is “inactive”.

As for `CCc1c(C)nc2c(OC)cccc2c1Cl`, the Potency entry was “inactive”.

On to `O=C1C(=O)N(CCN2CCOCC2)C(c2ccccn2)/C1=C(/O)c1ccc(Cl)cc1` (stereo unspecified), for which the Potency is 12.6 µM (active).

Take `COc1cc(/C=C/CO)cc(OC)c1O[C@@H]1O[C@H](CO)[C@@H](O)[C@H](O)[C@H]1O`: the Potency result is “inactive”.
